For five compounds, fluorescence change (kMESF span) results are on record in PubChem BioAssay AID504521 (NMMLSC, 2011).

The list shows a part of the results. A number with no mark means an inactive call.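 The calls were made as follows: active = compounds whose bead fluorescence drops by more than 37 kMESF across the dose range, marking them as dye quenchers; inactive = the rest.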

This test can be described thus: aptamer fluorescence quenchers, flow cytometry – biochemical, cherry pick 1, bead-based flow cytometry, artefact control for GRK2 RNA aptamer inhibitor project, dose response (AID 504521). As to conditions: Fluorescent RNA aptamer beads, quenching, active compounds read high.
With `C=C(C)C(=O)Nc1cccc(C2=NOC3(C2)C[C@H](C(N)=O)N(C(=O)C(c2ccccc2)c2ccccc2)C3)c1` (stereo not given in full), the fluorescence change (kMESF span) is -3.5 kMESF.
Turning to `CCN1/C(=C\c2ccc3ccccc3[n+]2CC)Sc2cc(C)ccc21`, the fluorescence change (kMESF span) was 8.1 kMESF.
As to `COc1ccc(N2CCN(C(CNS(=O)(=O)c3ccc(C)cc3)c3ccccc3)CC2)cc1` (stereo not given), the fluorescence change (kMESF span) is 7.4 kMESF.
For the compound `CCN1/C(=C/c2ccc3ccc(C)cc3[n+]2CC)Sc2ccccc21`, the fluorescence change (kMESF span) is -1.6 kMESF.
The result for `O=C(CCS(=O)(=O)c1ccc(Br)cc1)NCCc1ccc(Cl)cc1` reads 10.9 kMESF.
